Source: PubChem (several laboratories)
A selection: hits, their analogues and other compounds. The true share with any hit is near 4.3%.
SMARCA2 activ: SMARCA2 (BRM) function activators, primary screen, cell-based, luminescence, high throughput; AID 652017, 2013; hit rate 1% among 370,000; activation, % at 9.1 µM; MG213 cells, MMTV-luciferase reporter, dexamethasone, overnight; in the data active = activation above about 7.8%;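 also: 0% = vehicle wells and 100% = reference activator wells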
MITF act: activators of MITF-driven TRPM1 promoter reporter, primary screen, cell-based, SK-MEL-5, luciferase, single point | hit rate 0.75% among 300,000 | activation, % at 12.5 µM | SK-MEL-5 TRPM1-promoter luciferase, 24 h; % of positive control, neutral wells = 0 | AID 588334, 2011;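 active = mean activation of at least 80% with every replicate also reaching 80%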;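 also: 0% = neutral control wells and 100% = parthenolide positive control wells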
HSF-1 act: HSF-1 activators, primary screen, NIH3T3-HGL cells, MG132 stress, luminescence, single point; NIH3T3-HGL HSF-1 luciferase reporter, 8 h; 100% = twice DMSO control signal; activation, % at 9 µM; hit rate 1.7% among 300,000;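 active = mean replicate activation of at least 50% with a set share of replicates each reaching 50%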;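 also: 0% = median of the neutral control wells and 100% = twice that signal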
HSF1 inh: HSF1 inhibitors in luciferase reporter cells, primary screen, cell-based, NIH3T3, luminescence; AID 2098, 2009; activity change, negative = inhibition, % at 7.5 µM (by protocol); NIH3T3-HGL HSE-luciferase, MG132-induced, luminescence 8 h; active compounds read low; hit rate 0.77% among 300,000;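 active = more than half of replicate wells show activity change below -50%, luminescence cut by over half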;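 also: luciferase reports HSF-1 transcriptional activity via heat shock element; 0% = median of DMSO wells and -100% = zero luminescence signal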
esBAF inh: Bmi1 luciferase reporter increase in mESCs, primary screen, esBAF inhibitor project, mouse ES cells, Bmi1 luciferase knock-in, single point. 24 h; 100% = twice the neutral-well signal. reporter increase, % at 12.5 µM. hit rate 2% among 350,000. AID 602393, 2012; in the data active = activation above about 40%;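 also: 0% = median of the plate's neutral control wells and 100% = double that signal; a rise in the Bmi1 reporter signal indicates esBAF inhibition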
Wnt bcat act: Wnt/beta-catenin pathway activators, primary screen, cell-based, plate reader, single point; Wnt/beta-catenin reporter cell assay, activator; hit rate 1.2% among 300,000; activation, % at 9.35 µM; in the data active = activation above about 30%, passing the limit was not always enough;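 also: 0% = neutral control wells and 100% = positive control wells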
* marks the source's active call; other numbers are inactive results; ? = inconclusive; / = not tested or not shown.

SMILES	SMARCA2 activ	MITF act	HSF-1 act	HSF1 inh	esBAF inh	Wnt bcat act
COc1cc(NC(=O)C2=C(N3CCOCC3)/C(=C\c3ccc(Cl)cc3Cl)CC2)cc(OC)c1OC	-0.9	-8.1	9.2	12.4	/	-1.8
CSc1ccccc1NC(=O)c1cc2ncc(Br)cn2n1	4.7	72.8	24.9	3.3	54.8*	34.7*
O=C(NCC1CCCO1)c1nn2c(C(F)(F)F)cc(-c3ccco3)nc2c1Cl (stereo not given)	-3.6	20.3	-8.9	-2.2	-3.5	1.0
OC1CCN(c2c3c(nc4cc(-c5cccc(F)c5)nn24)CCCC3)CC1	2.5	87.6*	-4.4	-2.7	103.6*	4.8
Cc1cc(C(=O)Nc2cccc3c2O[C@@H](CN(C)Cc2ccncc2)[C@H](C)CN([C@H](C)CO)C3=O)n(C)n1	/	/	/	/	1.3	/
Cc1cc(OCc2cc(C(=O)N(C)CCCN3CCOCC3)no2)cc(C)c1Cl	-3.0	18.6	20.2	4.3	15.6	-9.5
CC(C)CN1CCC(=O)N(CCSc2ccccc2)CC1	2.5	73.2	33.5	21.9	6.5	42.1*
OC[C@@H]1[C@@H](c2ccc(-c3ccc(F)cc3)cc2)[C@H]2CN(Cc3cccnc3)CCCCN12	/	/	/	/	-0.8	/
COC(=O)c1ccc(CNC(=O)COC(=O)COc2ccc(OC)cc2)cc1	-1.3	-7.9	-73.0	-67.6*	/	-1.7
Cc1cccc(NC(=O)c2ccco2)c1C	1.5	/	15.8	-0.6	0.4	1.8
Cc1cc(NC(=O)c2sc3ccccc3c2O)no1	5.5	10.5	-2.4	6.7	29.4	34.0*
O=C(COC(=O)c1ccco1)Nc1nc2c(F)c(F)c(F)cc2s1	3.4	6.9	31.6	8.3	2.1	-0.6
C[C@H]1CN([C@@H](C)CO)C(=O)c2cccc(NC(=O)c3cnccn3)c2O[C@H]1CN(C)CC1CC1	/	/	/	/	0.3	/
CCCN1C(=O)c2ccc(C(=O)Nc3nccs3)cc2C1=O	2.2	/	-3.9	1.5	43.3*	3.5
C[C@@H]1CN([C@H](C)CO)C(=O)c2cc(C3=CCCC3)cnc2O[C@@H]1CN(C)C(=O)Nc1ccc(C(F)(F)F)cc1	/	/	/	/	13.9	/
Cc1ccccc1CN1C(=O)c2ccccc2C1c1nnnn1-c1ccc2c(c1)OCCO2 (stereo not given)	7.9*	/	/	/	/	-14.7
C[C@@H]1CN([C@@H](C)CO)C(=O)c2cc(NC(=O)C3CCCCC3)ccc2O[C@@H](C)CCCCO[C@H]1CN(C)S(=O)(=O)c1cccs1	/	/	/	/	-1.1	/
COC(=O)c1c(C)oc2ccc(N(C(=O)c3ccncc3)S(=O)(=O)c3ccc4ccccc4c3)cc12	-2.9	-8.6	3.7	-1.7	/	/
CC(SCc1ccccc1)C(=O)Nc1ccccc1 (stereo not given)	1.0	5.0	-1.9	-2.6	-0.9	37.1*
Cc1c(NC(=O)Nc2ccc([N+](=O)[O-])cc2)c(=O)n(-c2ccccc2)n1C	-3.0	4.0	57.9*	20.4	-3.5	0.4
CSc1ncccc1C(=O)OCC(=O)c1cc(C)n(C)c1C	0.3	91.7*	/	/	24.7	53.5*
Cc1ccc(NCCC(=O)c2cccs2)cc1Cl	4.0	28.9	?	24.8	54.7*	18.6
COc1cccc(NC(=O)N2C[C@H](O)COC[C@H]3O[C@H](CC(=O)NCc4ccccc4F)CC[C@@H]32)c1	/	/	/	/	-4.5	/
O=C(O)c1ccc2c3n(nc2c1)-c1ccc(Cl)cc1CO3	3.7	/	16.1	36.5	/	35.8*
COc1ccc2oc(=Nc3cc(F)ccc3F)c(C(N)=O)cc2c1	1.2	47.8	70.5*	34.2	/	4.0
SMILES	SMARCA2 activ	MITF act	HSF-1 act	HSF1 inh	esBAF inh	Wnt bcat act
CN1C(=O)c2cc(NC(=O)C3CCCC3)ccc2OC[C@@H]2O[C@@H](CC(=O)Nc3ccccc3)CC[C@H]21	/	/	/	/	0.0	/
COC(=O)C1=C(C)NC(C)=C(C(=O)OC)C1c1ccc(-c2cc(Cl)ccc2Cl)o1	-2.1	-8.1	14.6	12.8	/	-12.8
CCCNC(=O)C[C@@H]1CC[C@@H]2[C@H](COc3ccc(NC(=O)c4cccc(C(F)(F)F)c4)cc3C(=O)N2C)O1	/	/	/	/	2.2	/
COc1ccc(S(=O)(=O)Nc2ccc3c(c2)C(=O)N(C)C[C@@H](OC)[C@H](C)CN(C)[C@H](C)CO3)cc1	/	/	/	/	-2.5	/
O=C(O)/C=C/C(=O)Nc1ccc2c(c1)C(=O)c1ccccc1C2=O	4.8	18.2	14.9	16.7	/	50.4*
COC(=O)c1ccc(C(=O)Nc2ccc(C(C)C)cc2N)cc1	4.1	67.8	-19.1	-0.3	47.3*	/
CNc1nc(-c2ccc3c(c2)CCN3C(=O)c2ccccc2C)cs1	2.6	148.9*	4.5	-8.3	/	6.1
CC(C)C#Cc1cnc2c(c1)C(=O)N([C@H](C)CO)C[C@@H](C)[C@H](CN(C)C(=O)C1CCC1)O2	/	/	/	/	-1.7	/
Cc1ccc(S(=O)(=O)/N=C(/NC(=S)Nc2ccccc2)c2ccccc2)cc1	1.8	44.3	34.4	18.6	55.5*	?
CC(=O)N(c1ccc2oc(=O)sc2c1)S(=O)(=O)c1ccc(C(=O)O)cc1	1.2	2.6	-64.7	-59.8*	-5.1	-0.6
COCc1nc2oc3ccc(C)cc3c(=O)c2cc1C(=O)OC	2.6	91.2*	10.1	7.8	16.3	4.3
Cc1ccc(NC(=O)Nc2cccs2)c(Cl)c1	-0.7	46.8	-44.6	-38.0	/	55.3*
Nc1nnnn1/N=C/C(Br)=C/c1ccccc1	-10.0	-83.4	252.1*	188.0	52.9*	-19.7
COc1ccc(C2=C(CN(C)C)C(c3ccccc3)c3ccccc3O2)cc1 (stereo not given)	-0.6	-8.1	9.5	6.5	70.5*	/
O=C(Cc1cccs1)N/N=C/C(Cl)=C/c1ccccc1	3.7	77.8	-35.5	-16.4	/	?
O=C(Cc1ccccc1)Nc1cccnc1	4.0	-6.3	/	/	/	/
C[C@H]1CN([C@@H](C)CO)C(=O)c2cc(C#CC3(O)CCCC3)cnc2O[C@@H]1CN(C)Cc1ccccn1	/	/	/	/	-5.0	/
C[C@@H]1CN([C@@H](C)CO)S(=O)(=O)c2ccc(C#CC3CCCC3)cc2O[C@@H]1CN(C)Cc1cncnc1	/	/	/	/	7.5	/
O=C(N/N=C/c1cccc([N+](=O)[O-])c1)c1cccs1	0.8	43.9	53.6*	23.5	/	13.3
Cn1cc(C(=O)N/N=C/c2cc(Br)cs2)c2ccccc21	/	/	60.3*	19.8	/	/
Cn1c2ccccc2c2ncn(CCCN3CCOCC3)c(=O)c21	-0.5	-3.2	-11.9	0.1	/	/
CC(C)Cn1c(=O)c(C(=O)Nc2ccccc2S(N)(=O)=O)c(O)c2ccccc21	1.1	-6.7	4.9	2.5	12.8	0.1
C[C@H]1CCCCO[C@@H](CN(C)S(=O)(=O)c2ccccc2)[C@@H](C)CN([C@@H](C)CO)C(=O)c2cc(NS(C)(=O)=O)ccc2O1	/	/	/	/	-2.9	/
Oc1ccccc1N1CCN(c2ncnc3scc(-c4ccc(F)cc4)c23)CC1	-5.4	-2.0	-87.0	-83.2*	-0.5	-4.5
